{
  "source": "PubChem BioAssay (NCI)",
  "note": "About 83,000 compounds went through this panel and 20% of them were active in at least one assay; those are over-represented in the sample as a whole.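 Values shown are percent growth following 48 h exposure of cells in 96-well plates to a single concentration of compound; below 10 was considered active.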 A number with no mark means an inactive call. Calls of active or inactive are those of the source.",
  "data": [
    {"tested_on": "SNB-75 CNS", "experiment": "NCI-60 one-dose screen, 48 h (100 = growth as untreated, 0 = no growth, -100 = all killed)", "settings": "10 µM unless noted", "values": [
      {"smiles": "O=C1c2ccccc2C(=O)c2c(N=Nc3[nH]c(=S)[nH]c3O)cccc21", "growth": "-20.2% (active)"},
      {"smiles": "C#CCOc1ccc2ncnc(N3CCC(NC(=O)CCl)CC3)c2c1", "growth": "24.2% [8.25 µM]"},
      {"smiles": "Cc1cc2c3ccccc3ccc2[n+]2ccccc12", "growth": "14.6%"},
      {"smiles": "Cc1ccc(/C=C2\\SC(=S)N(CC(=O)NCCCN3CCOCC3)C2=O)cc1", "growth": "87.2%"},
      {"smiles": "CC(=O)O[C@H]1[C@@H]2OC(=O)C(CSc3ccccc3)[C@@H]2C[C@H]2O[C@]2(C)CC/C=C(\\C)CCC[C@@H]1C", "note": "(some centres not stated)", "growth": "37.1%"},
      {"smiles": "Cc1cc2nc(NC(=O)CN3CCN(CCN4C(=O)c5cccc6cccc(c56)C4=O)CC3)sc2cc1C", "growth": "77.8%"},
      {"smiles": "CC(=O)Oc1ccc(Cl)cc1CN(C(C)=O)C1CCCCC1", "growth": "93.7%"},
      {"smiles": "O=C(NCCN1CCOCC1)Nc1ccc(-c2cc3c(Nc4ccc(Oc5cccc(C(F)(F)F)c5)c(Cl)c4)ncnc3s2)cc1", "growth": "-48.4% (active)"},
      {"smiles": "Cn1ccnc1C(=O)/C=C/c1ccccc1", "growth": "12.9%"},
      {"smiles": "Brc1ccc(-c2csc(Nc3ccccn3)n2)cc1", "growth": "93.4%"},
      {"smiles": "COc1ccc2c(c1)O/C(=C\\c1cccc(OCC(=O)Nc3nc4c(s3)CCCC4)c1)C2=O", "growth": "29.3%"},
      {"smiles": "C=CCSSC1N=CNc2nc[nH]c21", "note": "(configuration not stated)", "growth": "46.9%"},
      {"smiles": "COc1ccc(S(=O)(=O)N2CCCCCC2)cc1NC(=O)c1[nH]c(C)c2c1CCCCC2=O", "growth": "4.93% (active)"},
      {"smiles": "Cc1ccc(C(SCC(N)C(=O)O)(c2ccccc2)c2ccc(C)cc2)cc1", "note": "(configuration not stated)", "growth": "16.8%"},
      {"smiles": "O=C(O)c1ccc(NC(=O)c2ccc(-c3cccc([N+](=O)[O-])c3)o2)cc1", "growth": "88%"},
      {"smiles": "CC1=CC(C)(C)Nc2ccc(Cc3ccc4c(c3)C(C)=CC(C)(C)N4)cc21", "growth": "86.3%"},
      {"smiles": "COc1ccc(C2CC(c3ccc4ccccc4c3)=NN2/C=C2\\SC(=S)N(NC(=O)Cc3ccccc3Nc3c(Cl)cccc3Cl)C2=O)cc1", "note": "(configuration not stated)", "growth": "-15.7% (active)"},
      {"smiles": "Cn1c(NCCc2ccc(O)c(O)c2)nc2c1c(=O)n(Cc1ccc(Br)cc1)c(=O)n2C", "growth": "74.6%"},
      {"smiles": "Cc1ccc2c(c1)C(=O)/C(=C/c1cccc(OCC(=O)c3ccc(Cl)cc3)c1)CS2", "growth": "87.6%"},
      {"smiles": "COC(=O)c1ccc(NC(=O)c2ccc(-c3cccc([N+](=O)[O-])c3)o2)cc1", "growth": "82.4%"},
      {"smiles": "COc1cc(C(=O)/C=C/c2cccnc2Nc2ccc(Cl)cc2)cc(OC)c1OC", "growth": "-74.7% (active)"},
      {"smiles": "Cc1cc(C)nc(SC2=C(Nc3cc(Cl)ccc3O)C(=O)N(Cc3ccccc3)C2=O)n1", "growth": "81% [30 µM]"},
      {"smiles": "CC(C)CSc1nc(N)nc2c1ncn2C1OC(CO)C(O)C1O", "note": "(configuration not stated)", "growth": "101%"},
      {"smiles": "O=C1NC(=Nc2ccc(O)cc2)S/C1=C\\c1cccc(Cl)c1", "growth": "70.9%"}
    ]},
    {"tested_on": "SNB-19 CNS", "experiment": "NCI-60 one-dose screen, 48 h (100 = growth as untreated, 0 = no growth, -100 = all killed)", "settings": "10 µM unless noted", "values": [
      {"smiles": "Cc1ccc2c(C(C[N+](=O)[O-])c3ccco3)c(-c3ccccc3)[nH]c2c1", "note": "(configuration not stated)", "growth": "38.5%"},
      {"smiles": "NC(=O)c1cc(Br)ccc1NC(=O)/C=C/c1ccccc1", "growth": "47.2%"},
      {"smiles": "O=C1c2cccc3cccc(c23)C(=O)N1CCCCN1CCN(CCCCOc2ccc(-c3nc4ccc(N5CCOCC5)cc4[nH]3)cc2)CC1", "growth": "89.4%"},
      {"smiles": "Cc1cc(C)nc(SC2=C(Nc3cccc(Cl)c3)C(=O)N(Cc3ccccc3)C2=O)n1", "growth": "94.4% [30 µM]"},
      {"smiles": "CN(C)C(=S)N=Nc1c(O)[nH]c2ccccc12", "growth": "18.3%"},
      {"smiles": "O=C1/C(=C/c2ccc3c(c2)OCO3)SC(=S)N1CCc1ccc(O)cc1", "growth": "95.5%"},
      {"smiles": "N#Cc1cnn(-c2nc3c(Cl)cccc3s2)c1N", "growth": "94.8%"},
      {"smiles": "Nc1ccn(-c2ccc(Br)cc2)c(=O)n1", "growth": "140%"},
      {"smiles": "Cc1ccc(C2=NN3C(C2)c2cc(Br)ccc2OC32CCN(Cc3ccccc3)CC2)o1", "note": "(configuration not stated)", "growth": "94.9%"},
      {"smiles": "COc1ccc(C(=O)COc2ccc(/C=C3\\COc4ccc(OC)cc4C3=O)cc2)cc1", "growth": "101%"},
      {"smiles": "CCN(CC)c1ccc(-c2cc(-c3cc(OC)c(OC)c(OC)c3)nc(N3CCOCC3)c2C#N)cc1", "growth": "79%"},
      {"smiles": "Cn1cc(-c2nonc2-c2cn(C)c3ccc(F)cc23)c2ccccc21", "growth": "31.6%"},
      {"smiles": "COc1ccc(C(=O)COc2cccc(/C=C3\\CSc4ccccc4C3=O)c2)cc1", "growth": "63.6%"},
      {"smiles": "CCn1c(Cc2ccccc2Nc2c(Cl)cccc2Cl)nnc1SCC(=O)NN1C(=O)/C(=C/c2cc(OC)c(O)c(OC)c2)SC1=S", "growth": "41.9%"},
      {"smiles": "O=C1c2ccccc2C(=O)c2c(N=Nc3[nH]c(=S)[nH]c3O)cccc21", "growth": "28.9%"},
      {"smiles": "C#CCOc1ccc2ncnc(N3CCC(NC(=O)CCl)CC3)c2c1", "growth": "77.9% [8.25 µM]"},
      {"smiles": "Cc1cc2c3ccccc3ccc2[n+]2ccccc12", "growth": "4.52% (active)"},
      {"smiles": "Cc1ccc(/C=C2\\SC(=S)N(CC(=O)NCCCN3CCOCC3)C2=O)cc1", "growth": "94.5%"},
      {"smiles": "CC(=O)O[C@H]1[C@@H]2OC(=O)C(CSc3ccccc3)[C@@H]2C[C@H]2O[C@]2(C)CC/C=C(\\C)CCC[C@@H]1C", "note": "(some centres not stated)", "growth": "68%"},
      {"smiles": "Cc1cc2nc(NC(=O)CN3CCN(CCN4C(=O)c5cccc6cccc(c56)C4=O)CC3)sc2cc1C", "growth": "75.3%"},
      {"smiles": "CC(=O)Oc1ccc(Cl)cc1CN(C(C)=O)C1CCCCC1", "growth": "95.7%"},
      {"smiles": "O=C(NCCN1CCOCC1)Nc1ccc(-c2cc3c(Nc4ccc(Oc5cccc(C(F)(F)F)c5)c(Cl)c4)ncnc3s2)cc1", "growth": "43.1%"},
      {"smiles": "Cn1ccnc1C(=O)/C=C/c1ccccc1", "growth": "42.2%"},
      {"smiles": "Brc1ccc(-c2csc(Nc3ccccn3)n2)cc1", "growth": "99.4%"},
      {"smiles": "COc1ccc2c(c1)O/C(=C\\c1cccc(OCC(=O)Nc3nc4c(s3)CCCC4)c1)C2=O", "growth": "76.1%"},
      {"smiles": "C=CCSSC1N=CNc2nc[nH]c21", "note": "(configuration not stated)", "growth": "89.1%"},
      {"smiles": "COc1ccc(S(=O)(=O)N2CCCCCC2)cc1NC(=O)c1[nH]c(C)c2c1CCCCC2=O", "growth": "38.2%"},
      {"smiles": "Cc1ccc(C(SCC(N)C(=O)O)(c2ccccc2)c2ccc(C)cc2)cc1", "note": "(configuration not stated)", "growth": "36.5%"},
      {"smiles": "O=C(O)c1ccc(NC(=O)c2ccc(-c3cccc([N+](=O)[O-])c3)o2)cc1", "growth": "92%"},
      {"smiles": "CC1=CC(C)(C)Nc2ccc(Cc3ccc4c(c3)C(C)=CC(C)(C)N4)cc21", "growth": "93.4%"},
      {"smiles": "COc1ccc(C2CC(c3ccc4ccccc4c3)=NN2/C=C2\\SC(=S)N(NC(=O)Cc3ccccc3Nc3c(Cl)cccc3Cl)C2=O)cc1", "note": "(configuration not stated)", "growth": "32%"},
      {"smiles": "Cn1c(NCCc2ccc(O)c(O)c2)nc2c1c(=O)n(Cc1ccc(Br)cc1)c(=O)n2C", "growth": "79.8%"},
      {"smiles": "Cc1ccc2c(c1)C(=O)/C(=C/c1cccc(OCC(=O)c3ccc(Cl)cc3)c1)CS2", "growth": "93.9%"},
      {"smiles": "COC(=O)c1ccc(NC(=O)c2ccc(-c3cccc([N+](=O)[O-])c3)o2)cc1", "growth": "94.4%"},
      {"smiles": "COc1cc(C(=O)/C=C/c2cccnc2Nc2ccc(Cl)cc2)cc(OC)c1OC", "growth": "-80.5% (active)"},
      {"smiles": "Cc1cc(C)nc(SC2=C(Nc3cc(Cl)ccc3O)C(=O)N(Cc3ccccc3)C2=O)n1", "growth": "89.6% [30 µM]"},
      {"smiles": "CC(C)CSc1nc(N)nc2c1ncn2C1OC(CO)C(O)C1O", "note": "(configuration not stated)", "growth": "104%"},
      {"smiles": "O=C1NC(=Nc2ccc(O)cc2)S/C1=C\\c1cccc(Cl)c1", "growth": "73.5%"}
    ]}
  ]
}
